# Screening results from PubChem.
# The list is not random: actives were taken first. Their share in the collection is about 8.5%.
# Sfp PPTase inh = Sfp phosphopantetheinyl transferase inhibition. Potency, µM, without a hit: largest response in the series, negative = inhibition, hits mostly inhibitors. Biochemical Sfp PPTase activity, qHTS. 310,000 compounds, 3.5% hits. Q9F4F7; active = well fitted curve in the direction sought with a large enough effect; inconclusive = small, poorly fitted or top-dose-only effect, or another doubt; inactive = no such curve, though single readings can be large; an effect the other way counts as inactive or inconclusive;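 note: the enzyme is Sfp with the accession as filed and its product quenches rhodamine fluorescence; potency is the fitted concentration of half-maximal effect; 0% = enzyme reaction without inhibitor and -100% = no enzyme wells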
#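 Buffer: 50 mM Hepes-Na pH 7.6, 10 mM MgCl2, 0.01% Nonidet P-40, 0.01% BSA. Enzyme 15 nM, pre-exposed to compound 15 min; substrates then added and fluorescence change tracked over 30 min.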
# NPSR antag = blocks cAMP signaling of the human neuropeptide S receptor. Potency, µM (titrated, usually from 38.3 µM), inactives show at the highest dose activity change, negative = inhibition, hits mostly inhibitors. 220,000 compounds, 1% hits. CHO-NPSR cells, cAMP TR-FRET, antagonist mode. Q6W5P4; active = well fitted curve in the direction sought with a large enough effect; inconclusive = small, poorly fitted or top-dose-only effect, or another doubt; inactive = no such curve, though single readings can be large; an effect the other way counts as inactive or inconclusive; note: potency is the fitted concentration of half-maximal effect; nearly all actives have a fitted effect of over 50% in size
# RGS12 GoLoco inh = blocks human Gai1 binding to RGS12 GoLoco peptide, red readout | Gai1:RGS12 GoLoco peptide FP, rhodamine, 10 min | 230,000 compounds, 0.44% hits | Potency, µM (series often up to 61.6 µM), without a hit: at the highest dose activity, negative = inhibition, hits mostly inhibitors | P63096; active = well fitted inhibition curve with a large enough effect, not every such curve was filed as active; inactive = no such curve, though single readings can be large or run the other way; note: potency is the fitted concentration of half-maximal effect; nearly all actives have a fitted effect of over 30% in size
# ALDH1A1 block = ALDH1A1 (human) enzyme inhibition | Purified ALDH1A1, NADH fluorescence, propionaldehyde substrate | Potency, µM (series often up to 75.3 µM), without a hit: top-dose activity, negative = inhibition, usual class: inhibitors | 220,000 compounds, 7.3% hits | AID 1030;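 note: potency is the fitted concentration of half-maximal effect; plate controls were no enzyme wells and a reference inhibitor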
# Coupling enz = coupling enzyme interference in Giardia aldolase counter-screen; 290,000 compounds, 0.67% hits; coupling enzyme system counterscreen, AmpLite Red fluorescence; AID 2472; activity change, negative = inhibition, % at 58.2 µM, hits read low; in the data active = activity change below about -30%
#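 Fluorescence at 525 nm excitation and 598 nm emission measured inhibition of the coupled detection system without aldolase. Compounds (at 57.5 uM final) were preincubated 10 min at room temperature with coupling enzyme reagent before a 20 min substrate/AmpLite Red step.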
# KDM4E inh = JMJD2E (human) inhibition. 230,000 compounds, 1.6% hits. Potency, µM (top dose mostly 57.1 µM), for inactives: top-dose activity change, negative = inhibition, usual class: inhibitors. JMJD2E catalytic domain, FDH-coupled NADH fluorescence (FDH is formaldehyde dehydrogenase);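 note: potency is the fitted concentration of half-maximal effect; 0% = wells with enzyme and -100% = buffer wells without enzyme; nearly all actives have a fitted effect of over 50% in size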
# Target sequence (B2RXH2 1-337 limits assumed): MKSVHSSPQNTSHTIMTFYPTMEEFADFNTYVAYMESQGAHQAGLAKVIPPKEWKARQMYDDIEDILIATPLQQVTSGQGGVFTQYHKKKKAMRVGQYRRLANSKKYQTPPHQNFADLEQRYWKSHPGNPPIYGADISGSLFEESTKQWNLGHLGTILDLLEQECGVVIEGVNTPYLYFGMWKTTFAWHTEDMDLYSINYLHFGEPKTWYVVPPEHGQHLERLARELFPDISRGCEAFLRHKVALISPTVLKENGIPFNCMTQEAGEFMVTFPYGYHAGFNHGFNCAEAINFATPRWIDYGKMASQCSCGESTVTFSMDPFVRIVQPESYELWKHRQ
# * marks the source's active call; other numbers are inactive results; ? = inconclusive; . = no result given; [ ] = remark or other dose. Unless noted, calls come from the whole dose curve; as a rule, active = well fitted inhibition curve with a large enough effect (not every such curve was filed as active); inconclusive = small, poorly fitted or top-dose-only effect, or another doubt; inactive = no such curve, though single readings can be large or run the other way. Unless noted, % is set by controls: 0 for no effect and ±100 for the full control effect.
SMILES,Sfp PPTase inh,NPSR antag,RGS12 GoLoco inh,ALDH1A1 block,Coupling enz,KDM4E inh
O=C1NC(=NCc2ccccc2)S/C1=C/c1ccc(O)cc1,25µM*,-18%,74%,-8%,6,-1%
CN(C)c1cccc(NC(=O)CCc2ccccc2)c1,1%,0%[46.1 µM],-21%,?,-7,-28%
CCN1C(=O)/C(=C\c2cccc(OC(=O)c3ccco3)c2)SC1=S,7%,.,.,.,-38*,.
Cc1ccc(NC(=O)CSc2nnc(C3CC3)n2CC2CCCO2)cc1C (configuration not stated),2%,.,.,.,-1,.
COc1ccc2nc(N3CCC(C)CC3)c(C#N)cc2c1,40µM*,-1%[46.1 µM],7%,?,-25,?
CCC(=O)N1CCN(c2ccc(NC(=S)NC(=O)c3cccc([N+](=O)[O-])c3)cc2)CC1,-5%,8%,5%,?,-1,7%
Cc1c(C(=O)N/N=C/C(C)C)[nH]c2ccc([N+](=O)[O-])cc12,3%,-1%,10%,14µM*,12,2%
COc1cc(/C=N/NC(=S)Nc2cccc(Cl)c2C)ccc1OCC(=O)N1CC(C)OC(C)C1 (configuration not stated),10%,-21%,13%,?,-6,?
Cc1cc(C)n(CCC(=O)N/N=C/c2c(O)ccc3ccccc23)n1,?,-16%,1%,.,-21,0.2µM*
N#Cc1cccc(-c2nc(NCCN3CCOCC3)c3ccccc3n2)c1,11%,.,3%,18µM*,2,.
FC(F)(F)c1cccc(NC(=S)NNC(=S)Nc2cccc(C(F)(F)F)c2)c1,25µM*,?,10%,1.6µM*,-7,-1%
NS(=O)(=O)c1cc(C(=O)N2CCNC(=O)C2)ccc1Cl,7%,.,.,.,1,.
COC(=O)c1csc(C(=O)c2c[nH]c3ccccc23)n1,-19%,.,10%,-2%,-4,.
CNC(=O)N(O)C1N(/N=C/c2ccccc2O)C(=S)SC1(C)C (configuration not stated),45µM*,35%,2%,.,-5,-17%
CCOC(=O)c1c(-c2cccs2)csc1NC(=O)CN(CC)CC,-18%,?,-15%,-6%,0,?
Cc1cccc(C)c1N(CC(=O)Nc1cccc(N(C)S(C)(=O)=O)c1)S(C)(=O)=O,6%,9%[46.1 µM],-3%,22µM*,-6,0%
Cc1onc(-c2ccccc2Cl)c1C(=O)NC(=S)Nc1ccccc1F,?,-47%,17%,3.2µM*,1,1%
CC1CC2(CCCCC2)Nc2ccc3ccccc3c21 (configuration not stated),-24%,15%[46.1 µM],22%,?,-6,?
O=C(N/N=C/c1ccccc1)c1cc(=O)[nH]c2ccccc12,2%,27%,0%,19%,2,-17%
CCOC(=O)C1(CCCc2ccccc2)CCN(C(=O)c2cnc(C)cn2)CC1,-13%,14%,13%,4.5µM*,2,2%
CCc1nnc(NC(=O)CCC(=O)N2CCN(c3cccc(Cl)c3)CC2)s1,2%,.,.,.,1,.
Cc1cc(C)nc(Sc2nc(Cl)nc(N(c3ccccc3)c3ccccc3)n2)n1,25µM*,-6%[46.1 µM],-12%,-10%,4,-4%
CCCCn1c(=O)nc2n(-c3ccc(OC)cc3)c3ccccc3cc-2c1=O,9%,-45%,8%,8.9µM*,0,-13%
CCOC(=O)c1c(-c2ccc(C)s2)csc1N,11µM*,-9%,12%,3.2µM*,-41*,1%
O=C1CC(=O)CC(c2ccccc2)C1,3%,7%,9%,8%,4,4%
SMILES,Sfp PPTase inh,NPSR antag,RGS12 GoLoco inh,ALDH1A1 block,Coupling enz,KDM4E inh
CC1(C)Cc2ccccc2C(NNC(=O)c2ccccc2)=N1,9%,20%,-1%,-5%,0,2%
CC12CCC3C(CCC4CC(O)CCC43C)C1CC=C2c1ccccc1 (configuration not stated),7%,.,.,.,-1,.
COC(=O)c1sccc1NC(=O)CSc1ccccc1NS(=O)(=O)c1ccc(F)cc1,1%,-28%[46.1 µM],-13%,?,3,-4%
Cc1nn(C)cc1-c1csc(N)n1,2%,21%,-2%,-7%,2,-5%
Cc1no[n+]([O-])c1COc1ccc(/C=C(\C#N)C(N)=O)cc1,-5%,6%,6%,10µM*,3,5%
Cc1ccc(NC(=O)/C(=C\c2ccco2)NC(=O)c2ccco2)cc1,-20%,.,.,.,0,.
CCn1c2ccccc2c2cc(CNCc3ccc(OC)cc3OC)ccc21,22µM*,?,5%,?,-2,3%
Cc1cc(N2CCN(C(c3ccccc3)c3ccccc3)CC2)n2ncnc2n1,?,-19%[46.1 µM],5%,?,9,-7%
COC(=O)C1=C[C@@H](C(=O)OC)C2C3=C(C(=O)[C@]2(C)NC(=O)c2ccccc2)[C@H](C)n2c(=O)n(-c4ccccc4)c(=O)n2[C@@H]3C1 (some centres not stated),-2%,.,.,.,0,.
O=C(N/N=C/c1cc(Br)c(Br)o1)c1cccnc1,32µM*,-9%,2%,?,-55*,-6%
O=C1CC(SCCO)C(=O)N1c1ccc(Oc2ccccc2)cc1 (configuration not stated),-9%,?,-10%,14µM*,4,-3%
CCC(C(=O)Nc1ccc(C(=O)O)cc1NC(=O)C(CC)c1ccccc1)c1ccccc1 (configuration not stated),35%,.,.,.,11,.
COc1ccc(C2(CNC(=O)/C=C/c3ccco3)CCCC2)cc1OC,22µM*,-12%[46.1 µM],-13%,?,-4,?
CS(=O)(=O)c1ccccc1C(=O)Nc1cccc2ncccc12,15%,.,.,.,4,.
